LANA-H2A inh: blocks KSHV LANA binding to histone H2A/H2B. Q9QR71. cell-free LANA-H2A/H2B peptide, fluorescence polarization. inhibition, % (concentration not given with the values). 320,000 tested, 0.6% active; in the data active means inhibition mostly above about 10%, no sharp cut-off; inactive means mostly below about 6.7%
IDE cell inh: inhibitors of human insulin-degrading enzyme in cells; P14735; AID 434962; inhibition, % at 5.59 µM; 320,000 tested, 0.41% active; HEK cells, FAbetaB cleavage, fluorescence polarization;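 active means percent inhibition above the average of all tested compounds plus 3 SD, set per screening campaign, cut at about 16% in these data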;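 further: IDE supplied by intact live HEK cells; FP after avidin binding of uncleaved biotin substrate so inhibition keeps polarization high; 0% = DMSO wells and 100% = 60 µM reference IDE inhibitor Ii1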
IDE act: boosts human insulin-degrading enzyme activity in HEK cells; FAbeta-B cleavage, fluorescence polarization; 0% vehicle, 100% cell-free pure enzyme wells; AID 493087; activation, % at 5.96 µM; P14735; 340,000 tested, 0.073% active;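 active means activation above the mean of all tested compounds plus 3 SD, set per screening campaign, cut at about 17% in these data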
HDAC3 inh: human HDAC3 inhibition; O15379; recombinant HDAC3, fluorogenic peptide/trypsin coupled, fluorescence; inhibition, % at 8.3 µM; 320,000 tested, 0.15% active; in the data active means inhibition above about 26%, passing the limit was not always enough
Target sequence (O15379 whole entry, looked up): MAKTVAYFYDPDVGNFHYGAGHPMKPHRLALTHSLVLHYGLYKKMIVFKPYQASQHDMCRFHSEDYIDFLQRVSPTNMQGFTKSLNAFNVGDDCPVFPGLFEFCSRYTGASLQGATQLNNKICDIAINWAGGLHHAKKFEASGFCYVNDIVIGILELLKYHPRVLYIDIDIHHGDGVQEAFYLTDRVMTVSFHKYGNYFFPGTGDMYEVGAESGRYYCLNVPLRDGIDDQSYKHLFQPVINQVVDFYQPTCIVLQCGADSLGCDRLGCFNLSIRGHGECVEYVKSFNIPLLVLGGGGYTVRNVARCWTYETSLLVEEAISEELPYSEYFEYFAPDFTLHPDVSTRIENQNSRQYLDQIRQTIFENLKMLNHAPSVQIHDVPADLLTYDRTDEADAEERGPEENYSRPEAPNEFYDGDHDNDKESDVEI
* marks the source's active call; other numbers are inactive results; nt = no result given; + = active, no number; ! = repeats disagree. The list is not random: actives were taken first. Their share in the collection is about 1.1%.

SMILES	LANA-H2A inh	IDE cell inh	IDE act	HDAC3 inh
O=C(NCC(=O)N(c1cccnc1)C(C(=O)NC1CCCCC1)c1cccnc1)c1ccco1 (stereo not drawn)	13.5*	5.2	1.6	-0.9
CCOC(=O)C1CCN(C(=O)c2sc3nc(-c4ccc(F)cc4)cn3c2C)CC1	136.5*	1.8	2.9	2.4
CCc1ccc(NC(=O)CN(c2ccccc2)S(=O)(=O)N(C)C)cc1	4.8	-0.4	4.4	4.0
O=C(COc1ccccc1)NC1CCCCC1	0.7	6.0	3.2	3.1
NC(=O)c1ccc(OCC(F)(F)C(F)(F)C(F)(F)C(F)(F)C(F)(F)C(F)F)cc1	-2.5	1.7	0.1	30.9*
COc1cc2c(cc1OC)C(c1cccc(Cl)c1)CC(=O)N2 (stereo not drawn)	-0.6	nt	-3.6	-3.7
COc1cc(/C=C2\SC(=S)N(N3CCOCC3)C2=O)cc(OC)c1OC	1.6	-0.1	-0.6	-1.5
CCOC(=O)CSC(=S)NC(=O)c1ccc(OC)cc1	-3.0	0.4	6.5	78.7*
COC(=O)C1=NNC2(c3ccc(Cl)cc3)C(=O)N(c3ccc(Cl)cc3)C(=O)C12 (stereo not drawn)	-5.5	-1.6	6.1	11.7
O=C(Cc1ccccc1[N+](=O)[O-])NCCCN1CCOCC1	+	-2.4	-1.2	-1.6
CC1(C)OC(=O)C=C[C@]2(C)[C@H]3CC[C@@]4(C)[C@H](c5ccoc5)OC(=O)[C@H]5O[C@]54[C@]3(C)C(=O)C[C@@H]12	6.3	2.2	-2.2	1.4
N#Cc1c(NC(=O)c2cnccn2)sc2c1CCCC2	19.3*	9.2	-1.3	-2.1
CCCNC(=O)C1CCN(S(=O)(=O)c2ccc3[nH]c(=O)ccc3c2)CC1	20.2*	-2.4	-0.5	-0.9
O=C1CN(C(=O)COC(=O)c2ccc(Br)o2)c2ccccc2N1	0.2	2.0	2.8	1.0
COc1cc(NC(=O)c2ccccc2)c(OC)cc1NC(C)=O	-7.0	-0.4	3.0	-8.8
CCc1sc(C(=O)Nc2ncccc2O)cc1C	1.9	nt	0.9	76.0*
COc1cc(CN2CCCCCC2)cc(OC)c1OC	1.0	0.4	0.3	-3.9
CCN(c1cccc(C)c1)S(=O)(=O)c1csc(C(N)=O)c1	-0.5	2.6	-3.7	7.5
CN(C)CCNC(=O)C(=O)Nc1cc2c3c(c1)CCN3C(=O)CC2	17.3*	-2.9	3.4	8.1
Cc1cc(C(=O)N2CCCC(Nc3ccc(F)cc3)C2)c(C)o1 (stereo not drawn)	-1.1	-0.4	2.8	-2.5
COc1ccc(-c2nc(CC(=O)Nc3cccc(S(=O)(=O)NC4=NCCC4)c3)cs2)cc1	nt	-2.1	2.6	nt
COc1ccc(C2C=C(c3cccs3)Nc3nc(CCCO)nn32)cc1 (stereo not drawn)	74.4*	3.0	nt	-63.5
CC(=O)c1ccc(NC(=O)N2C3CCC2CC(O)(c2cccnc2)C3)cc1 (stereo not drawn)	124.2*	2.7	7.0	4.1
Oc1ccc2nnc3c(Br)cnn3c2c1	19.4*	15.1	-5.8	4.6
O=C(N/N=C/c1coc2ccccc2c1=O)c1cn(-c2ccccc2)nc1-c1ccc(F)cc1	0.5	5.5	0.0	3.8
SMILES	LANA-H2A inh	IDE cell inh	IDE act	HDAC3 inh
COc1cc(/C=N/n2cnnc2)ccc1OC(=O)c1ccco1	-0.3	-0.5	2.8	27.3*
O=C1C(=Cc2cccn2-c2ccccc2)C(=O)c2ccccc21	127.0*	3.6	2.2	-5.2
O=C1c2ccccc2C(=O)N1OS(=O)(=O)c1ccccc1	nt	9.4	nt	44.3*
O=c1[nH][nH]c(=O)c2cc([N+](=O)[O-])ccc12	40.3*	2.9	-3.8	5.8
Cc1nn(CC(C)C(=O)N2CCN(S(=O)(=O)c3ccc(Cl)cc3)CC2)c(C)c1C (stereo not drawn)	-1.8	2.0	3.7	-0.6
Nc1nc(-c2ccco2)nn1C(=O)c1ccccc1	-8.2	3.2	4.1	35.3*
Cc1c(CCO)c(=O)[nH]n1S(=O)(=O)c1ccccc1	0.4	-7.3	-2.2	-1.7
COc1ccc(CCNC(=O)C2CCC(C(C)(C)C)CC2)cc1OC (stereo not drawn)	57.8*	10.2	6.1	3.6
CC1CCCCC1NC(=O)Cn1cc([N+](=O)[O-])ccc1=O (stereo not drawn)	14.9*	-1.5	7.8	7.8
CCn1ncc(-c2cc(C(=O)O)no2)c1C	-8.7	-2.6	nt	47.2*
CCCCNC(=O)C1CCN(C(=O)C2CCN(S(=O)(=O)c3ccc(C)cc3)CC2)CC1	12.6*	-5.6	-1.2	2.1
CCCOc1ccc(/C=C/c2c([N+](=O)[O-])c(=O)n(C)c(=O)n2C)cc1	1.7	-2.7	-0.5	4.5
O=C(c1ccc(N2C(=O)C3C4CC(C(Br)C4Br)C3C2=O)cc1)N1CCCCC1 (stereo not drawn)	nt	nt	-1.7	nt
Cc1cccn2c(=O)c3cc(C(=O)NC4CCCC4)c(=N)n(C4CCCCC4)c3nc12	5.7	6.3	7.0	-122.8
COc1cc(/C=C2\SC(=O)N(CCN)C2=O)ccc1OS(=O)(=O)c1cc(C)ccc1C	nt	nt	-7.9	nt
Cn1c(SCC(=O)c2ccccc2)nc2cccnc21	97.7*	0.1	-4.2	3.6
COc1ccc(NC(=O)COC(=O)CCC(=O)c2cccs2)cc1OC	22.9*	6.2	-0.9	-1.7
CC(=O)Nc1c2c3c(cccc3n(C)c1=O)C(=O)c1ccccc1-2	7.0	3.1	0.0	-2.3
O=C(N/N=C1\C(=O)c2cccc3cccc1c23)c1ccc(O)cc1	+	2.1	8.8	6.5
COc1cc(C(=O)Nc2ccc(NC(=O)C(C)C)nc2)cc(OC)c1OC	15.4*	1.4	4.2	7.2
Cc1ccc2c(c1)[nH]c1c(N3CCN(Cc4ccccc4)CC3)ncnc12	-2.6	13.2	-15.0	-7.9
CC(Sc1ccc(S(=O)(=O)N2CCOCC2)cn1)C(=O)Nc1ccc(Cl)cc1Cl (stereo not drawn)	23.7*	-1.1	-5.9	2.8
O=C(NCc1cccnc1)c1ccc(NC(=O)c2ccc([N+](=O)[O-])cc2)cc1	-4.3	1.8	3.0	3.8
Cc1nn(C)cc1/C=C/C(=O)c1ccc(O)cc1	4.8	0.8	-0.2	2.3
Cc1ccc(CCNC(=O)c2ccc(NC3=NC4CS(=O)(=O)CC4S3)cc2)cc1 (stereo not drawn)	1.1	10.0	-3.8	2.4
SMILES	LANA-H2A inh	IDE cell inh	IDE act	HDAC3 inh
CC(C)c1nnc(NC(=O)Cc2ccccc2[N+](=O)[O-])s1	1.5	-2.8	2.4	-1.2
CCOc1ccccc1C(=O)N/N=C/c1coc2ccc(Cl)cc2c1=O	3.6	nt	-1.0	32.3*
Cc1ccc([C@H]2C(C(=O)O)=CC[C@@H](c3ccc(Cl)cc3)N2S(=O)(=O)c2ccccc2C)cc1	-2.0	-1.4	3.9	5.3
Cn1c(=O)c(Nc2ccc(Cl)cc2)c2c3c(cccc31)C(=O)c1ccccc1-2	65.6*	15.5	nt	4.4
Oc1c(Cl)cc(Cl)c2cccnc12	nt	nt	2.5	nt
O=C(CCNC(=O)c1ccc(Br)cc1)NCCCN1CCOCC1	51.1*	0.2	4.5	0.0
Cc1ccsc1/C=C/c1ccc2cccc(O)c2n1	0.3	0.7	4.7	2.9
COc1cc2c(C(=O)N3CCN(c4ccccc4F)CC3)cn(C)c(=O)c2cc1OC	1.4	12.1	-3.4	44.5*
COc1cc(N=c2ssnc2Cl)cc(OC)c1OC	6.1	8.4	-27.1	35.8*
C=CCNC(=O)c1sc(=S)n(-c2ccc(C(=O)OCC)cc2)c1N	39.5*	-6.5	6.7	-0.1

Compound activity (PubChem)
